# Sampled rows, rich in hits. Any-hit rate of the full collection: about 11%.
# JMJD2A Tudor inh = inhibitors of human JMJD2A Tudor domain; O75164; AlphaScreen JMJD2A-Tudor / H3K4me3 peptide binding; Potency, µM (series often up to 114 µM), inactives show at the top dose activity change, negative = inhibition, hits mostly inhibitors; hit rate 4.4% among 390,000; AID 504339; further: on the % scale 0 is the no-effect control and ±100 the full control effect; nearly all actives have a fitted effect of over 50% in size
# BAZ2B block = blocks human BAZ2B | Q9UIF8 | AlphaScreen BAZ2B-H3K14Ac peptide displacement | Potency, µM (titrated, usually from 114 µM), inactives show at the highest dose activity change, negative = inhibition, hits mostly inhibitors | hit rate 4.4% among 360,000; further: on the % scale 0 is the no-effect control and ±100 the full control effect; nearly all actives have a fitted effect of over 60% in size
#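 In this displacement format the biotinylated H3(5-23) peptide acetylated at Lys14 serves as ligand at 50 nM, with BAZ2B at 50 nM in PBS pH 7.4 containing 0.01% Tween-20. Donor and acceptor beads are 10 ug/mL final.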
# G9a inh = G9a (human) methyltransferase inhibition; Q96KQ7; hit rate 8.8% among 350,000; Potency, µM (top dose mostly 102 µM), for inactives: at the highest dose activity, negative = inhibition, most hits filed as inhibitors; G9a H3K9 monomethylation, AlphaScreen, 2 h; further: on the % scale 0 is the no-effect control and ±100 the full control effect; nearly all actives have a fitted effect of over 75% in size
#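 Chemiluminescent proximity detection of H3K9 monomethylation, read after 10 min bead incubation in the dark. Reaction: 20 nM G9a, 500 nM biotin-H3K9 peptide, 20 uM SAM cofactor, 2 h, room temperature, following 15 min enzyme-compound preincubation.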
# VDR inh = inhibitors of human vitamin D receptor. P11473. VDR-SRC2-3 peptide fluorescence polarization, 2 h. Potency, µM, inactives show max response, negative = inhibition, usual class: inhibitors. hit rate 0.93% among 400,000. AID 504847; further: on the % scale 0 is the no-effect control and ±100 the full control effect
# Target sequence (P11473 whole entry, looked up): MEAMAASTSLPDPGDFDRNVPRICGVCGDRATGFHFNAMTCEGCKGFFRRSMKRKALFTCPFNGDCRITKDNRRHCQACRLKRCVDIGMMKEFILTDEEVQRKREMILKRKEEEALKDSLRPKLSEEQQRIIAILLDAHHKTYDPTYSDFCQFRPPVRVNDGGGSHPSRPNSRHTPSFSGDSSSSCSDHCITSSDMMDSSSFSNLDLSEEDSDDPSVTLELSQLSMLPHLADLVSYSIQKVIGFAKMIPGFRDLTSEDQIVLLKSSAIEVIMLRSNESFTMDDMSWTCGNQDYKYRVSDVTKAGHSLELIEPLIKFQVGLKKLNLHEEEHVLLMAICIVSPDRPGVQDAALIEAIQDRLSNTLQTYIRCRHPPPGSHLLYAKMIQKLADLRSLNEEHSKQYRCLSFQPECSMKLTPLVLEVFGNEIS
#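 Two reagent solutions held at 4 deg C in the dark were dispensed, compounds pinned at 23 nl, and the mixture incubated 2 h at room temperature. Read-out: fluorescence polarization of VDR–SRC2-3 peptide binding.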
# PLK1 PBD block = inhibitors of human PLK1 polo-box domain binding. Plk1 PBD binding of FITC phosphopeptide, fluorescence polarization. Potency, µM, for the others: max response, negative = inhibition, actives largely listed as inhibitors. hit rate 2.8% among 360,000. AID 720504; further: series mostly up to about 57 µM; on the % scale 0 is the no-effect control and ±100 the full control effect; nearly all actives have a fitted effect of over 65% in size
# HP1b binding inh = inhibitors of HP1-beta chromodomain binding to methylated histone tails; AlphaScreen HP1-beta / biotin-H3K9me3 peptide binding; hit rate 0.56% among 390,000; P83916; Potency, µM (highest dose often 114 µM), for the others: top-dose activity change, negative = inhibition, actives largely listed as inhibitors; further: nearly all actives have a fitted effect of over 70% in size
# Target sequence (P83916 whole entry, looked up): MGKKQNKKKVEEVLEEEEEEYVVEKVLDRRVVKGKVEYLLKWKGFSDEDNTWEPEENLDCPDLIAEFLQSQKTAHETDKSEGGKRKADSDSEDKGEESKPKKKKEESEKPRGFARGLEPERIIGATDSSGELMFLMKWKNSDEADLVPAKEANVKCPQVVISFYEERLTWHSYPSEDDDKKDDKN
#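 HP1-beta protein (50 nM final) preincubated 30 min at room temperature with biotinylated H3(1-18)K9me3 peptide (50 nM) in PBS pH 7.4, 0.01% Tween-20, then compound added for 30 min. AlphaScreen streptavidin donor/nickel chelate acceptor beads (10 ug/mL final), 30 min dark, luminescence read.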
# * = called active by the depositor; ? = inconclusive; . = no result given; [ ] = remark or other dose. The call rests on the fitted dose curve; in most records, active means well fitted curve in the direction sought with a large enough effect; inconclusive means small, poorly fitted or top-dose-only effect, or another doubt; inactive means no such curve, though single readings can be large; an effect the other way counts as inactive or inconclusive. Potency means the concentration at half of the fitted maximal effect.
SMILES,JMJD2A Tudor inh,BAZ2B block,G9a inh,VDR inh,PLK1 PBD block,HP1b binding inh
Fc1ccc(Nc2nc(-c3ccoc3)nc3ccccc23)cc1,.,.,12.2%[0.501 µM],15.8µM*,.,.
Cc1ccc(C(=O)O)cc1NS(=O)(=O)c1ccc2c(c1)oc(=O)n2C,-2.1%,-12.1%,-1.3%,8.1%,2.1%,28.5%
CC(=N\NC(=O)c1ccccc1)/C(=N/O)C(=O)Nc1ccccc1,-10.3%,56.2µM*,23.6%,6.4%,-1.5%,47.1%
Cc1cc(C)c2c(c1)c(C)cc1nnc(SCC(=O)c3cccs3)n12,?,0.9%,3.16µM*,3.3%,0.1%,5.7%
N#Cc1ccc(OC(=O)c2cnccn2)cc1,?,79.4µM*,31.6µM*,-8.1%,?,7.6%
Cc1cc(NS(=O)(=O)c2cc(Cl)sc2Cl)no1,-2.7%,-16.2%,1.3%,-17.0%,4.0%,20.8%
CSCCC1NC(=O)N(CC(=O)Nc2c(Cl)cc(Cl)cc2Cl)C1=O (stereo not given),-31.3%[11.4 µM],4.5%,6.9%[12.7 µM],-9.6%,8.44µM*,-13.6%
Cc1nnc(SCC(=O)c2cc(C)n(-c3ccc4c(c3)OCO4)c2C)s1,?,44.7µM*,?,-15.2%,-1.2%,-22.1%
COc1ccc(NC(=O)COC(=O)c2c(C)noc2C)cc1Cl,.,.,.,.,8.3%,.
COc1ccc(N2CCN(C(=O)COc3ccccc3C#N)CC2)cc1,-25.8%,-32.4%,?,16.5%,.,1.3%
CCc1nc(N2CCOCC2)c(C#N)c2c1CCCC2,32.5%,25.7%,16.0%[59 µM],-12.2%,-4.4%,83.8%
O=C(NCCc1nc2ccccc2n1Cc1ccc(Cl)cc1Cl)c1ccco1,?,?,-30.1%[59 µM],2.6%,.,6.4%
Cn1c(SSc2ccc(-c3cccnc3)n2C)ccc1-c1cccnc1,50.1µM*,.,.,?,4.23µM*,?
O=C(O)c1ccccc1-c1ccc(/C=C2\SC(=O)N(c3ccccc3)C2=O)o1,-15.0%,?,7.08µM*,-7.1%,-12.5%,14.6%
O=C(c1cccc(F)c1)N1CCN(Cc2ccco2)CC1,7.94µM*,50.1µM*,31.6µM*,-0.6%,-4.1%,-13.9%
Cc1ccc(CCN2CC(C(=O)NC3CCCCC3)CC2=O)cc1 (stereo not given),-22.1%,-10.6%,15.1%[59 µM],-2.3%,-7.3%,11.4%
Cc1nnc(N2C(=O)c3oc4ccccc4c(=O)c3C2c2ccco2)s1 (stereo not given),-29.6%,-13.2%,20µM*,-5.6%,-20.4%,24.7%
O=C(O)CC(O)CC(O)/C=C/c1c(C2CC2)nc2ccccc2c1-c1ccc(F)cc1 (stereo not given),.,.,25.3%[59 µM],?,.,.
COC(=O)C1=C(CSc2nncn2C)NC(=O)NC1c1cc(C)ccc1C (stereo not given),-13.3%,9.8%,22.4µM*,-14.1%,-6.9%,34.7%
CNc1ccc(/C=C/C(=O)c2ccc(C)cc2)cc1[N+](=O)[O-],?,?,?,?,-3.2%,?
COC(=O)c1ccc(C2C(C#N)=C(C)NC3=C2C(=O)CC(C)(C)C3)cc1 (stereo not given),-3.1%[57.1 µM],10.3%,9.7%,-24.1%,?,3.9%
CNC(=O)C1CCN(S(=O)(=O)c2c(C)noc2/C=C/N(C)C)CC1,?,-25.2%,1.8%,?,26.7µM*,12.6%
Cc1cc(C(=O)NN=C2CCCC2)c2ccccc2n1,11.2µM*,-5.8%,-23.3%,14.3%,-16.4%,6.1%
CCCCn1c(-c2c(Cl)c(C)nn2C)n[nH]c1=S,12.6µM*,-22.2%,8.91µM*,-10.5%,?,-15.2%
Nn1c(=O)[nH]c2ccccc2c1=O,-8.2%,6.4%,37.6%,-1.7%,-3.0%,14.9%
SMILES,JMJD2A Tudor inh,BAZ2B block,G9a inh,VDR inh,PLK1 PBD block,HP1b binding inh
COc1cc(-c2noc(C)c2/C=C/c2cccc([N+](=O)[O-])c2)cc(OC)c1OC,-27.5%,?,.,-14.6%,-4.2%,21.5%
COc1ccc2c(c1)-c1nc(NC(=O)c3ccco3)sc1CC2,-33.6%,-28.2%,25.1µM*,-1.6%,?,-25.6%
CS(=O)(=O)N(CC(=O)NCCC1=CCCCC1)C1CCCCC1,-24.0%,5.7%,11.9%[59 µM],-4.9%,-6.4%,9.1%
O=C1CCC[C@@H]2[C@@H](Cc3ccccc3)[C@H](N3CCN(c4ccccc4)CC3)C[C@@H]3CCN1[C@@H]32,44.7µM*,.,.,-6.5%,-0.4%,-20.6%
COc1ccccc1-c1cn(-c2ccccc2)c(=S)[nH]1,-33.7%,-28.3%,12.4%,3.0%,-27.3%,30.4%
CC(=O)N1CCN(CCN=CC2=C(O)CC(c3cccs3)CC2=O)CC1 (stereo not given),-0.7%,8.8%,50.1µM*,-4.1%,-0.6%,39.9%
O=C(N/N=C\c1ccc(-c2ccc([N+](=O)[O-])cc2)o1)C1COc2ccccc2O1 (stereo not given),-3.8%,-30.4%,-17.2%[59 µM],-8.5%,-11.5%,14.5%
CCOC(=O)c1c(NC(=O)c2cc3ccccc3c(=O)o2)sc2c1CCC(C(C)(C)C)C2 (stereo not given),-5.2%,8.9%[57.1 µM],13.5%[59 µM],-11.6%,.,23.1%
CC(=O)Nc1ccc(S(=O)(=O)Nc2nc3ccccc3nc2Nc2ccc3ccccc3c2)cc1,-10.1%,-4.8%,?,3.7%,23.8µM*,34.3%
O=c1[nH]c2ccc(S(=O)(=O)Nc3ccccc3O)cc2[nH]1,-7.6%,-31.7%,2.24µM*,-5.1%,-4.8%,19.5%
COc1cc(C(=O)NCC2CCCO2)cc(OC)c1OC (stereo not given),-1.4%,6.8%,18.4%[59 µM],-6.1%,-1.2%,1.0%
Cc1ccc2c(=O)c(C(=O)c3ccc(F)cc3)cn(CC(=O)Nc3ccc4c(c3)OCCO4)c2n1,-20.1%,8.7%[57.1 µM],-7.7%[59 µM],5.4%,.,23.8%
O=S(=O)(CCc1ccccc1)c1ccccc1,.,.,.,-3.4%,.,.
Cc1ccc(-c2nnc(SCC(=O)NC3CCCC3)n2N)cc1,-11.6%,.,.,3.7%,1.6%,23.9%
COc1ccc2c(C)cc(N3CCCCCC3)nc2c1,12.6µM*,22.4µM*,?,-4.2%,1.7%,-19.3%
COc1ccc(NCc2nc3ccccc3n2CCOc2ccccc2C)cc1,20µM*,12.6µM*,?,-7.7%,.,?
Cc1ccc(NC(=O)CCc2ccc(C)o2)cc1,-20.1%,?,?,-14.7%,1.6%,33.3%
CCOC(=O)C1CCC(CN(Cc2ccc(Cl)cc2)S(=O)(=O)c2cccc(Cl)c2C)CC1 (stereo not given),-4.6%,15.6%,22.1%[59 µM],15.3%,.,49.7%
CCN1CCN(c2cc(N3CCN(C(=O)c4ccco4)CC3)c3c4c(onc24)-c2ccccc2C3=O)CC1,28.2µM*,11.2µM*,17.8µM*,-5.5%,39.7%,?
CC(C)O/C(=N\S(=O)(=O)c1ccc(Cl)cc1)c1ccccc1,29.9%,6.9%,9.6%[59 µM],10.0%,3.3%,96.5%
Cc1occc1C(=O)Nc1ccccc1C#N,-10.3%,0.7%,.,30.9%,-9.1%,36.4%
